Bioassay records deposited in PubChem by National Center for Advancing Translational Sciences (NCATS).
RXFP1 ag: qHTS Assay for Agonists of the Relaxin Receptor RXFP1; Potency, µM (doses to about 57.5 µM), for inactives: at the top dose activation, hits mostly activators; HEK293T-RXFP1 cAMP TR-FRET, 30 min; response scale: percent of porcine relaxin response, buffer zero; 0.3% of 370,000 active; Relaxin receptor 1 (Homo sapiens), Q9HBX9; active = well fitted activation curve with a large enough effect; inconclusive = small, poorly fitted or top-dose-only effect; note: potency is the fitted concentration of half-maximal effect; % is set by controls: 0 for no effect and ±100 for the full control effect; nearly all actives have a fitted effect of over 60% in size
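cAMP rise read by TR-FRET after 30 min, 37C compound exposure (up to 58 uM) in RXFP1-transfected HEK293 cells with Ro 20174 present. EC50 from Hill-equation fits, with 29 nM porcine relaxin as 100% and buffer as basal.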
gsp ag: qHTS for Agonist of gsp, the Etiologic Mutation Responsible for Fibrous Dysplasia/McCune-Albright Syndrome: qHTS; AID 624287, 2012; gsp mutant cells, cAMP HTRF, 30 min; 0.13% of 340,000 active; Potency, µM (doses to about 76.9 µM), inactives show at the top dose activation (cAMP increase), hits mostly activators; active = well fitted activation curve with a large enough effect; inconclusive = small, poorly fitted or top-dose-only effect, or another doubt; inactive = no such curve, though single readings can be large or run the other way; cell line not stated here;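 note: phosphodiesterase inhibitor Ro 20-1724 added with compounds to block cAMP breakdown; potency is the fitted concentration of half-maximal effect; nearly all actives have a fitted effect of over 60% in size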
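Cells stably selected in G418 were plated at 2000/well, grown 16-24 hr, then given compounds in DMSO with the PDE inhibitor […] (300 uM solution added) for 30 min at 37C; cAMP was read by HTRF.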
gsp antag: qHTS for Antagonists of gsp, the Etiologic Mutation Responsible for Fibrous Dysplasia/McCune-Albright Syndrome: qHTS; gsp-mutant cells, cAMP HTRF, 30 min; Potency, µM (titrated, usually from 76.9 µM), inactives show at the highest dose activity change, negative = inhibition, usual class: inhibitors; 0.4% of 340,000 active; calls by dose curve; cell line not stated here;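 note: intracellular cAMP measured with PDE inhibitor Ro 20-1724 present during compound exposure; potency is the fitted concentration of half-maximal effect; % is set by controls: 0 for no effect and ±100 for the full control effect; nearly all actives have a fitted effect of over 65% in size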
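Cells, 2000/well, grown 16–24 h in DMEM 10% FBS with 0.5 mg/ml G418, then compounds plus […] (300 uM addition stock), 30 min at 37C. cAMP read by HTRF (cAMP-d2 and anti-cAMP antibody-K in lysis buffer) after 30 min RT.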
RXFP1 antag: qHTS Assay for Antagonists of the Relaxin Receptor RXFP1; Relaxin receptor 1 (Homo sapiens), Q9HBX9; HEK293-RXFP1, relaxin-stimulated cAMP HTRF, 30 min; hits give low values; activity change, negative = inhibition, % at 57.5 µM; 0.59% of 350,000 active;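 active = activity change of -60% or lower, but not beyond a set lower limit; inconclusive = change between -60% and -40%, or beyond the set limit; inactive = change above -40%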; note: % is set by controls: 0 for no effect and ±100 for the full control effect
Akt phos inh: HTS Assay for Inhibitors of Akt Phophorylation: Primary Screen | activity change, % for hits at 50 µM | Neuro2A IGF-stimulated pAkt S473 HTRF, 20 min; hits give low values | 0.32% of 360,000 active | AID 651550, 2012; in the data active = activity change below about -80%; inconclusive = mostly about -51% to -80%; note: % is set by controls: 0 for no effect and ±100 for the full control effect
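Single-point screen (50 µM final compound) in Neuro2A cells stimulated 20 min with 6 nM IGF at 37 deg C. After lysis, Ser473-phosphorylated Akt read by HTRF (ex 330 nm, em 615/665 nm) as the 665/615 ratio.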
ClpP mod: qHTS Assay for Activators of ClpP; ATP-dependent Clp protease proteolytic subunit (Bacillus subtilis (strain 168)), P80244; purified B. subtilis ClpP, FRET peptide cleavage, 20 min; Potency, µM (top dose mostly 57.5 µM), without a hit: top-dose activity change, negative = active; 1.9% of 340,000 active; active = well fitted falling curve with a large enough effect; inconclusive = small, poorly fitted or top-dose-only effect; inactive = no such curve, though single readings can be large or run the other way; note: potency is the fitted concentration of half-maximal effect; the source files actives as falling curves though it sought activators and does not explain the sign; nearly all actives have a fitted effect of over 65% in size
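Purified B. subtilis ClpP, 10 microg/mL final in Tris/HCl pH8 with KCl, BSA, glycerol and Tween-20, cleaved an Abz/nitrotyrosine-quenched decapeptide. Fluorescence (ex 320, em 430) was read at 0 and 20 min at room temperature. Delta was normalized to 5.8 microM ADEP and DMSO/no-enzyme controls.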
Numbers without * were called inactive; i = inactive; ? = inconclusive; . = no result given; [ ] = remark or other dose. Compounds with a hit are over-represented: about 2.7% of the library has one in this group of screens.

SMILES	RXFP1 ag	gsp ag	gsp antag	RXFP1 antag	Akt phos inh	ClpP mod
O=C1COc2ccc(S(=O)(=O)N3CCN(c4ccccc4)CC3)cc2N1	3%	25%	2%	-18	i	1%
CC(C)CCNC(=O)C1CCN(S(=O)(=O)c2ccc(-n3cnnn3)cc2)CC1	1%	-2%[15.4 µM]	-10%	4	i	32µM*
O=C1C(Cl)=C(NCc2ccco2)C(=O)c2ccccc21	.	-2%	-6%	2	i	3%
CCC(C(=O)Nc1cc(C)ccc1OC)n1nnc(C(=O)OC)c1C(=O)OC (configuration not stated)	-2%	.	.	-7	.	1%
CCOC(=O)c1sc(NC(=O)CN(CC)CC)c(C(=O)OCC)c1C	6%	2%	23%	-4	-81%*	0%
O=C(O)[C@H](O)c1ccccc1	.	.	.	6	.	.
Cc1c(C(=O)/C=C/N(C)C)nnn1-c1ccc(F)c(Cl)c1	5%	-39%	-16%	-26	i	.
CCCCCN(C(=O)COC(=O)COc1c(C)cc(C)cc1C)c1c(N)n(CCCC)c(=O)[nH]c1=O	0%	-2%[15.4 µM]	-8%	-69*	i	.
Cc1ccc(/C=C/C(=O)NC(=S)Nc2ccc(S(=O)(=O)Nc3cc(C)on3)cc2)cc1	0%	0%	35µM*	-9	i	.
Cc1cccc(S(=O)(=O)c2c(N)n(/N=C/c3ccccc3)c3nc4ccccc4nc23)c1	1%	-4%	14%	-7	i	?
O=C(Nc1ccc(C(O)(C(F)(F)F)C(F)(F)F)cc1)c1ccc(Cl)c([N+](=O)[O-])c1	-2%	-39%	35µM*	-89*	i	-2%
COc1ccc(CNS(=O)(=O)c2ccc3c(c2)C(C)(C)C(=O)N3C)cc1OC	1%	.	.	.	.	0%
O=c1c(-c2ccccc2)coc2c(CN3CCCC3)c(O)ccc12	0%	-2%	-21%	-1	i	28µM*
CCS(=O)(=O)N1CCN(c2ccc(C(=O)NC3C4CC5CC(C4)CC3C5)cc2[N+](=O)[O-])CC1 (configuration not stated)	0%	3%	-4%	-2	i	25µM*
CC1(C)CC(=O)C=C(c2cccc(O)c2)C1=O	2%	.	4%	.	i	1%
NC(=O)c1ccc(Cc2ncc(C(F)(F)F)cc2Cl)s1	1%	-20%	3%	0	-106%*	?
COc1ccc(N2C(=O)CC(NNc3nc4ccccc4s3)C2=O)cc1 (configuration not stated)	0%	15%	-1%	-3	i	.
Cc1cccc(/C=C2\Sc3ccc(C(=O)NCC4CCCO4)cc3N(C)C2=O)c1 (configuration not stated)	0%	35%	-9%	14	i	.
Cc1ccc2[nH]c3nc(NN)nnc3c2c1	6%	1%[15.4 µM]	-8%	3	i	28µM*
Cc1cc(C)c(C)c(S(=O)(=O)Nc2ccccc2C(=O)NCCCn2ccnc2)c1C	2%	-7%	-8%	1	i	35µM*
O=C(c1ccccc1)C(I)(I)N1CCOCC1	.	.	.	.	.	-4%
Cc1ccc2c(c1)ncc[n+]2CC(=O)c1ccc(F)cc1	.	.	.	.	.	-12%
CCOC(=O)C1CCCN(C(=O)c2ccc(SC(F)(F)F)cc2)CC1 (configuration not stated)	.	.	.	.	i	0%
COc1ccc(S(=O)(=O)N2CCOCC2)cc1NC(=O)CSc1cccc[n+]1[O-]	?	16µM*	24%	5	i	0%
CCCN(C(=O)c1c(-c2ccccc2)noc1C)c1c(N)n(Cc2ccccc2)c(=O)[nH]c1=O	0%	20%	3%	-3	i	-4%
SMILES	RXFP1 ag	gsp ag	gsp antag	RXFP1 antag	Akt phos inh	ClpP mod
Cc1nc2c(C(=O)NCc3ccco3)cnn2c(C)c1Cc1ccc(F)cc1Cl	0%	-3%	8%	2	i	32µM*
CNC(=O)COC(=O)c1cc2c(C)nn(-c3ccc(F)cc3)c2s1	16%	-58%	18%	-15	i	35µM*
O=C(CS)Nc1ccc2ccccc2c1	2%	-9%[15.4 µM]	5%	-102*	i	-1%
CCOC(=O)C(=Cc1ccc(F)cc1)C(=O)OCC	2%	.	.	.	.	.
N=c1c(C(=O)NC2CCCC2)cc2c(=O)n3ccccc3nc2n1C1CCCC1	0%	?	-2%	-8	.	3.2µM*
CCCCOC(=O)Nc1nnc(/C=C/c2ccc(OC)cc2)s1	5%	36%	11%	11	i	32µM*
CC(C)c1nc(NCC2CCCO2)c(C#N)c2c1COC(C)(C)C2 (configuration not stated)	3%	?	-12%	-12	i	28µM*
CCOC(=O)c1cc2c(=O)n3cccc(C)c3nc2n(CCCOC)c1=NC(=O)c1cccnc1	8%	?	8%	-3	i	16µM*
O=[N+]([O-])c1ccc(N=Nc2ccc(O)c3ccccc23)cc1	.	16%	25µM*	?	i	.
CCCCN(CC)C(=O)CSc1nc2c(sc(=S)n2-c2ccc(OCC)cc2)c(=O)[nH]1	-1%	-13%	?	0	i	1%
C=C1CSc2nc(=O)c3c4c(sc3n21)CCC4	11%	?	-5%	-4	-115%*	-2%
CC[C@@H]([C@H](C)O)n1ncn(-c2ccc(N3CCN(c4ccc(OC[C@@H]5CO[C@@](Cn6cncn6)(c6ccc(F)cc6F)C5)cc4)CC3)cc2)c1=O	.	.	.	-20	.	.
Cc1ccc(-c2nc3ncccn3c2N)cc1	.	.	.	.	i	-4%
CCn1ccc(C(=O)NC2=C(C#N)CCC2)n1	0%	-13%	4%	-3	-115%*	0%
Cc1ccc(C(=O)c2oc3ccccc3c2NC(=O)Cc2coc3c(C)c(C)ccc23)cc1	1%	.	.	-2	.	-2%
CCCCNC(=O)c1c(O)c2cccc3c2n(c1=O)CCC3	2%	4%	32%	0	.	11µM*
